In PubChem BioAssay AID624256 (NMMLSC, 2012) one finds GFP+ MAC1+ double positive, outcome and normalized GFP-positive differentiation data, which are given here for 41 compounds.

Among all 360,000 compounds or so, about 3,700 (1%) were called active. Inconclusive results (about 2%) are left out.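 Rule for the calls: active = normalized GFP-positive differentiation at or above the plate's own cutoff, the solvent-only control mean plus 3 SD; inconclusive = no clear call, values can overlap the other calls; inactive = the rest.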 The sample as a whole holds a higher share of actives than the screen did.

A short description of this assay: induction of myeloid progenitor differentiation, primary screen, cell-based, flow cytometry, MLPCN library (AID 624256).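 For GFP+ MAC1+ double positive: cells exposed to compound for four days before flow analysis.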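 For normalized GFP-positive differentiation: cells exposed to compound for four days before flow analysis; 0% = DMSO wells and 100% = fulvestrant positive control at 5 µM.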 The conditions noted are these: ER-HoxA9 myeloid progenitors, lysozyme-GFP differentiation, at 10 µM; GFP+ MAC1+ double positive: measured here: differentiation confirmed by MAC1 staining, stronger effect = higher value; normalized GFP-positive differentiation: stronger effect = higher value. On the technique in general: A flow cytometer gives signals particle by particle.
Take `CCC(c1nnnn1-c1ccc2c(c1)OCCO2)N1CCN(c2ccc(C(F)(F)F)cn2)CC1` (configuration not stated): the GFP+ MAC1+ double positive came to 0.4% and the outcome was inactive.

For `Cc1ccc(/C=C2\SC(=S)N(CCC(=O)Nc3ccc(O)cc3)C2=O)cc1`, the GFP+ MAC1+ double positive amounted to 17.3% and the normalized GFP-positive differentiation was 264% (active).

In the case of `CC(OC(=O)CCCc1c[nH]c2ccccc12)C(=O)Nc1ccc(S(N)(=O)=O)cc1` (configuration not stated), the GFP+ MAC1+ double positive is 0.5% and the outcome was inactive.

As for `c1nc(COc2nsnc2N2CCOCC2)cs1`, the GFP+ MAC1+ double positive was determined as 7.1% and the normalized GFP-positive differentiation was 13.2% (active).

For `CCc1ccc(C(=O)OCC(=O)Nc2cccc(S(=O)(=O)NC3=NCCCCC3)c2)cc1`, the GFP+ MAC1+ double positive came to 0.1% and the compound was called inactive.

For the compound `CC1(C)OC(=O)C2=C(C[C@@H](C3CC3)O[C@H]2CCc2cccc(Cl)c2)O1`, the GFP+ MAC1+ double positive was 0.7% and the result was inactive.

On to `O=S1(=O)C[C@@H](N2CCN(CCO)CC2)[C@H](COCc2ccccc2)N1`, for which the GFP+ MAC1+ double positive was found to be 0.9% and the compound was classed as inactive.

Turning to `CN(CCOc1ccccc1)C(=O)c1cc(-c2ccco2)nc2ccccc12`, the GFP+ MAC1+ double positive turned out to be 1.1% and the outcome was inactive.

As to `CC1(C)OC(=O)C2=C(C[C@@H](C3CC3)O[C@H]2c2ccc(Cl)cc2)O1`, the GFP+ MAC1+ double positive came out at 1.4% and the outcome was inactive.

With `CCCc1c(-c2ccccc2F)ncn1Cc1ccccc1OC`, the GFP+ MAC1+ double positive worked out at 1.4% and the call was inactive.

Take `CCc1ccc([C@@H]2CC(=O)[C@@H]3CN(S(=O)(=O)c4ccc(C)cc4)[C@H](c4ccc(Cl)cc4)C[C@@H]3N2S(=O)(=O)c2ccc(C)cc2)cc1`: the GFP+ MAC1+ double positive was 1.2% and the compound was classed as inactive.

Take `CC(C)C[C@@H](COCc1ccc(Cl)cc1)N1CCN(C(=O)c2ccc(Cl)cc2Cl)CCC1=O`: the GFP+ MAC1+ double positive was 0.8% and the outcome was inactive.

In the case of `CN(C)c1nccc(NCc2ccccc2)c1C#N`, the GFP+ MAC1+ double positive stood at 0.2% and the compound was called inactive.

On to `COCCNC(=O)C1C(=O)Nc2ccccc2C(=O)N1c1ccc2c(c1)OCCO2` (configuration not stated), for which the GFP+ MAC1+ double positive is 3.1% and the result was inactive.

Take `CCOc1nc(NCCN2CCOCC2)nc(Nc2ccc(C)cc2)n1`: the GFP+ MAC1+ double positive is 0.6% and the compound was classed as inactive.

Consider `O=C(Cc1ccccc1)Nc1ccc(C(=O)Nc2ccccc2C(=O)O)cc1`, for which the GFP+ MAC1+ double positive was 1.7% and the outcome was inactive.

In the case of `CCOC(=O)N1CCN(C(=O)c2ccc3c(=O)n(CCc4ccc(OC)c(OC)c4)c(=O)[nH]c3c2)CC1`, the GFP+ MAC1+ double positive is 6.8% and the normalized GFP-positive differentiation was 56% (active).

For `COc1ccc(C(=O)C[n+]2ccc(N)c(C)c2C)cc1`, the GFP+ MAC1+ double positive is 10.1% and the normalized GFP-positive differentiation was 39.6% (active).

As to `O=C(O)c1ccc(N/N=C/c2cn(-c3ccccc3)nc2-c2cccs2)cc1`, the GFP+ MAC1+ double positive came out at 0.5% and the normalized GFP-positive differentiation is 10.8% (active).

In the case of `O=C(C[C@H]1CC[C@H]2[C@@H](COC[C@H](O)CN2C(=O)c2ccccn2)O1)N1CCN(c2ccccc2)CC1`, the GFP+ MAC1+ double positive stood at 2.6% and the compound was classed as inactive.

As to `Nc1ccc(C(=O)N2CCN(S(=O)(=O)c3ccc(Cl)cc3)CC2)cc1[N+](=O)[O-]`, the GFP+ MAC1+ double positive stood at 0.1% and the call was inactive.

In the case of `O=C(O)c1ccccc1-c1cccc2nncn12`, the GFP+ MAC1+ double positive was determined as 0.5% and the outcome was inactive.

`O=C(NCc1ccc(F)cc1)c1cc(C2CCCCN2C(=O)C2CCCCC2)on1` (configuration not stated): the GFP+ MAC1+ double positive was found to be 1.3% and the outcome was inactive.

On to `OC[C@@H]1CN(Cc2cccs2)C[C@H](n2cnc3c(Nc4ccccc4)ncnc32)O1`, for which the GFP+ MAC1+ double positive turned out to be 1.1% and the compound was classed as inactive.

For the compound `O=C1c2ccccc2-c2ncnc3c(N4CCOCC4)cc(N4CCOCC4)c1c23`, the GFP+ MAC1+ double positive is 4.8% and the normalized GFP-positive differentiation is 41.7% (active).

For the compound `Cc1ccc(C(=O)Cn2cccn2)cc1`, the GFP+ MAC1+ double positive was determined as 0.3% and the compound was classed as inactive.

Regarding `CN(C)CCNC(=O)c1cccc(-c2cnc3c(NC=O)cc(-c4cccc(C(F)(F)F)c4)cn23)c1`, the GFP+ MAC1+ double positive turned out to be 2.2% and the result was inactive.

In the case of `COc1ccc(CCCNC(=O)C2Cc3c(-c4cccc(C(N)=O)c4)ccnc3O2)cc1` (configuration not stated), the GFP+ MAC1+ double positive was 0.5% and the compound was classed as inactive.

For the compound `O=C(Nn1c(-c2ccc(Cl)cc2)nc2ccccc2c1=O)c1cccnc1Cl`, the GFP+ MAC1+ double positive amounted to 2.1% and the normalized GFP-positive differentiation is 151% (active).

On to `COc1ccc(Cn2c(=S)[nH]c3cc(C(=O)N4CCCCC4)ccc3c2=O)cc1`, for which the GFP+ MAC1+ double positive amounted to 0.2% and the compound was classed as inactive.

Consider `CCOc1ccc2[nH]c(=S)sc2c1`, for which the GFP+ MAC1+ double positive was 0% and the outcome was inactive.

Regarding `O=C(O)COc1nsnc1N1CCOCC1`, the GFP+ MAC1+ double positive was found to be 0% and the compound was classed as inactive.

For `O=C(Nc1ccccc1N1CCOCC1)c1ccncc1`, the GFP+ MAC1+ double positive came to 1.1% and the call was inactive.

Take `O=C(NC(c1ccc(-c2ccccc2)cc1)c1cnccn1)C1CCN(CCOc2ccc(Cl)cc2Cl)CC1` (configuration not stated): the GFP+ MAC1+ double positive was 1.7% and the outcome was inactive.

As to `CCOc1ccc(C2C3=C(CCCC3=O)N(CC(=O)O)C3=C2C(=O)CCC3)cc1`, the GFP+ MAC1+ double positive was found to be 0.6% and the compound was called inactive.

Regarding `Cc1ccc(C(=O)OCC(=O)N2CCCCCC2)cc1S(=O)(=O)N1CCOCC1`, the GFP+ MAC1+ double positive turned out to be 0.9% and the outcome was inactive.

Take `COc1ccc(/C=C2\SC(=S)N(CCC(=O)N3CCOCC3)C2=O)cc1OC`: the GFP+ MAC1+ double positive stood at 0.9% and the compound was called inactive.

Take `COc1ccccc1CNC(=O)C1CCN(C(=O)[C@@H]2Cc3ccccc3CN2)CC1`: the GFP+ MAC1+ double positive is 4.9% and the outcome was inactive.

As for `Cc1ccc(C(=O)Cc2nnc(C)s2)cc1`, the GFP+ MAC1+ double positive was determined as 0.7% and the normalized GFP-positive differentiation is 113% (active).

As for `Cc1ccccc1-c1csc(C(O)c2cccc(Cl)c2)n1` (configuration not stated), the GFP+ MAC1+ double positive was 0.8% and the call was inactive.

As to `CC(C)c1cccc(C(C)C)c1Nc1cn[nH]c1`, the GFP+ MAC1+ double positive came out at 0.2% and the call was inactive.
